Compound activity from PubChem.
Shown are actives, neighbours in structure and some others; about 3.7% of the full set was active somewhere.
MazF activator: increases E. coli MazEF RNase cleavage of RNA. hit rate 0.32% among 350,000. P0AE70. activation, % at 20 µM. FAM/BHQ RNA-DNA oligo cleavage fluorescence, 5 h; in the data active = activation above about 50%
Bead autofluor: flagged as autofluorescent in microsphere protease counterscreen; compound autofluorescence counterscreen, microsphere flow cytometry; stronger effect = higher value; fluorescence intensity (concentration not given with the values); hit rate 3.1% among 360,000; AID 624483; in the data active = fluorescence intensity above about 16000; inconclusive = no clear call, values can overlap the other calls
BoNT-F LC inh: inhibitors of Botulinum neurotoxin F light chain protease | Multiplex microsphere protease cleavage assay, flow cytometry | inhibition, % at 10 µM | hit rate 0.22% among 360,000 | AID 588497; in the data active = inhibition above about 35%, passing the limit was not always enough; inconclusive = no clear call, values can overlap the other calls; note: plate controls were buffer without enzyme for full effect and enzyme alone for no effect
BoNT A protease: blocks Botulinum neurotoxin A light chain protease | multiplex microsphere protease substrate cleavage, flow cytometry | inhibition, % at 10 µM | hit rate 0.17% among 360,000; note: plate controls were buffer without enzyme for full effect and enzyme alone for no effect
Anthrax LF prot: blocks Bacillus anthracis lethal factor protease; multiplex microsphere protease cleavage assay, LF; inhibition, % at 10 µM; hit rate 0.12% among 360,000; note: plate controls were buffer without enzyme for full effect and enzyme alone for no effect
* hit, by the source's call; ? = inconclusive; / = no result given. Cut-off read from the data, not from the text of the source, unless noted: active = inhibition above about 30%; inconclusive = no clear call, values can overlap the other calls; inactive = below that.

SMILES	MazF activator	Bead autofluor	BoNT-F LC inh	BoNT A protease	Anthrax LF prot
O=C(NC1CCN(C(=O)Nc2cccc(Cl)c2)CC1)c1ccco1	15.2	3517	-8.6	-0.5	-3.7
COc1ccc(CCCc2nnc(SCC(=O)Nc3cc(C)c(C)cc3Br)o2)cc1	-1.5	21054*	-3.9	-0.8	-1.2
CCN(CC)CCN1C(=O)c2oc3ccccc3c(=O)c2C1c1ccc(F)cc1 (centres undefined)	12.9	21092*	-2.9	-2.3	-3.5
CCNc1nc(NCC)nc(OCCNS(=O)(=O)c2cc(C)ccc2C)n1	-0.8	21064*	-3.7	?	0.9
CC1CCC2C(=O)N(c3cccc(C(=O)Nc4ccccc4Cl)c3)C(=O)C2C1 (centres undefined)	6.3	4963	7.8	2.2	-2.1
O=C(COC(=O)c1c(Cl)ccc(Cl)c1Cl)NC(=O)NCc1ccccc1	-1.2	2517	-4.9	-0.4	1.9
Nc1nnc(SCc2ccc(F)cc2Cl)s1	-0.8	21708*	6.6	6.7	1.9
O=C(CSc1nc2ccccc2c(=O)n1Cc1ccco1)Nc1cccc(O)c1	58.9*	4523	26.1	1.5	-4.8
COc1ccccc1NC1=C(NC(C)=O)C(=O)c2ccccc2C1=O	217.8*	2522	0.6	-0.5	-1.3
CCOC(=O)CSc1nnc(CNC(=O)c2ccc(OC)cc2OC)n1-c1ccc(OC)cc1	1.5	21152*	-0.1	-1.3	1.1
CCNC(=O)C1CCCN(C(=O)C(c2ccccc2)c2ccccc2)CC1 (centres undefined)	/	3742	-3.6	0.6	-2.7
Cc1ccccc1NC(=O)COC(=O)c1ccc2c(c1)OCCO2	6.0	5156	2.3	1.7	-3.6
Cc1onc(-c2ccccc2)c1C(=O)Oc1ccccc1	4.4	6166	-9.3	0.5	-2.8
CCOC(=O)Cn1nc(C)n(-c2ccc(C(C)C)cc2)c1=O	-2.9	16947*	-5.4	-2.0	-3.8
O=C1C(Cl)=C(NCC2CCCO2)C(=O)N1Cc1ccccc1 (centres undefined)	-5.5	20284*	-2.2	?	-1.0
CN(C)CCCN1C(=O)c2oc3ccccc3c(=O)c2C1c1cccs1 (centres undefined)	2.1	18317*	6.6	7.9	-8.6
CCCOC(=O)Nc1ccc(N2CCCCC2)cc1	12.1	22287*	1.0	1.9	-3.2
Fc1ccc(N2CCN(c3ccc4c(C(F)(F)F)cc(C(F)(F)F)nc4n3)CC2)cc1	9.2	21176*	3.5	3.8	-3.5
CC1CCC(NC(=O)COC(=O)CNC(=O)c2ccc3ccccc3c2)CC1 (centres undefined)	6.4	3238	-11.1	-0.5	-3.4
CCc1ccc(CCC(=O)Nc2nccs2)o1	5.5	21884*	3.8	1.3	1.8
O=C(COC(=O)c1cccnc1Cl)c1ccc(Cl)cc1Cl	-0.1	19499*	5.1	3.6	-0.9
CN1CCN(C(=O)c2cc([N+](=O)[O-])ccc2Cl)CC1	9.7	4194	?	-5.9	-12.8
Cc1ccc(CN2C(=O)C(F)(F)Oc3ccc(C)cc32)cc1	/	2899	-4.5	-0.2	-8.1
CC(=O)Nc1ccc(S(=O)(=O)NCC2(N3CCOCC3)CCCCC2)cc1	-7.3	?	?	?	?
CCOC(=O)N1CCN(C(=O)c2cccn3c(=O)c4cc(Cl)ccc4nc23)CC1	-5.3	7547	4.9	0.8	-1.9
SMILES	MazF activator	Bead autofluor	BoNT-F LC inh	BoNT A protease	Anthrax LF prot
O=C(c1ccc([N+](=O)[O-])cc1)N(Cc1ccc(Cl)cc1Cl)N1C(=O)CCCC1=O	-3.4	22479*	4.8	2.2	-5.6
CCNc1nc(NC(C)C)nc(OCCNS(=O)(=O)c2cc(C)ccc2C)n1	6.3	2991	-0.2	-0.5	-3.8
Cc1ccc(OCc2nc(-c3ccc(Cl)cc3)n[nH]2)cc1	-8.9	19787*	1.2	2.0	-12.1
Cc1cccc(C)c1OCCCCc1c(C)n[nH]c1C	-11.0	22821*	-5.4	0.5	-7.8
O=C(CCS(=O)(=O)c1ccc(Br)cc1)NCc1ccc(F)cc1	-17.2	4459	-4.8	1.1	-1.5
COC(=O)Cn1c2ccc(OC)cc2c2nc3ccccc3nc21	235.8*	8732	1.8	2.6	15.7
CC(NC(=O)c1ccc(-c2cc(C(F)(F)F)ccc2Cl)o1)c1ccccc1 (centres undefined)	-5.1	20639*	-0.2	?	1.4
O=c1c2c([N+](=O)[O-])cc([N+](=O)[O-])cc2sn1Cc1ccccc1	-22.1	3488	55.7*	49.9*	-10.3
COCOc1cccc(CN2CCC2(C)C(=O)Nc2ccc(C)cc2)c1 (centres undefined)	/	2697	-22.9	-0.9	-7.2
CCN1C(=O)c2ccc(C(=O)O)cc2C1=O	-4.4	3688	-28.8	-0.6	-8.2
O=C(CCC(=O)c1ccc(F)cc1)NCC1(N2CCCCC2)CCCCC1	1.0	7168	0.6	0.4	-5.3
Cc1ccc(S(=O)(=O)Nc2cc(-c3nn(C)c(=O)c4ccccc34)ccc2N2CCOCC2)cc1	6.6	22492*	4.1	?	-3.8
Cc1ccc(N2CCCn3c2cc(C)c(C#N)c3=O)cc1C	-0.3	21058*	1.7	2.1	-4.7
COc1cc2c(cc1OC)[C@@H](NC(=O)C(C)C)[C@H](OCc1ccccc1)C2	5.4	4187	-4.1	-0.8	2.7
O=C1NC(=O)C2(CCCC2C(=O)O)N1 (centres undefined)	5.5	3701	3.5	-0.1	2.1
Cc1ccc(-c2nnn(CC(=O)N3CCCCC3)n2)cc1	11.6	2889	?	-1.7	14.8
Cc1cccc(Cn2c(NCCO)nc3c2c(=O)n(C)c(=O)n3C)c1	1.5	6820	-3.5	1.1	-2.0
COC(=O)/C=c1\sc2n(c1=O)C(C)=CC(C)(C)N=2	-5.4	19740*	1.5	2.7	-6.7
Cn1cccc1CC(=O)NNC(=O)Nc1ccccc1F	-11.6	3481	-10.3	-0.4	0.8
Cc1cc(=O)n2[nH]c(-c3ccco3)nc2n1	-5.1	6348	-3.2	-0.5	1.2
Cc1csc(NC(=O)C2CCC(C)(C(=O)O)C2(C)C)n1 (centres undefined)	3.9	20359*	-4.0	-2.8	-0.6
Cc1c(NC(=O)C(C)OC(=O)c2cccnc2Cl)c(=O)n(-c2ccccc2)n1C (centres undefined)	-1.7	3533	-6.9	-0.4	-0.3
O=C(Nc1ccc(Cl)cc1)c1csc(-c2ccccc2)n1	2.2	16593*	-3.4	-0.9	-3.6
Cc1cc(=O)oc2cc(OCC(O)Cn3ccnc3)ccc12 (centres undefined)	-24.1	3731	-28.5	-3.5	2.3
CCc1cc(OCCN2C(=O)NC(C)(C)C2=O)ccc1Cl	0.7	20493*	-4.8	-0.2	-9.6
SMILES	MazF activator	Bead autofluor	BoNT-F LC inh	BoNT A protease	Anthrax LF prot
CCn1c(CSc2nnc(-c3ccoc3C)n2C)nc2cc(S(=O)(=O)N(C)C)ccc21	-2.0	?	15.9	0.7	-1.7
CC(=O)CC(=O)Nc1ncccn1	3.4	3513	-9.3	-1.0	3.8
COc1cc2c(cc1OC)/C(=C/C(=O)c1ccc(C)cc1)NCC2	4.5	4515	26.0	1.7	0.5
COC(=O)C1(C(=O)OC)NOC2C(=O)N(c3ccccc3)C(=O)C21 (centres undefined)	-4.8	22517*	0.5	?	0.9
CC(Oc1ccccc1)C(=O)N1CCN=C1SCc1ccccc1F (centres undefined)	5.5	4930	-0.9	0.4	1.8
CCOC(=O)C1CCCN(C(=O)c2ccco2)C1 (centres undefined)	9.5	23110*	-1.4	0.9	2.7
